These results are taken from PubChem BioAssay (NCI).

Compounds without any hit were thinned out: in the full panel of roughly 79,000, 15% have a hit. The source made the active and inactive calls. No stated cut-off is given here; in the data, active means growth inhibition above about 70%; inactive means the rest.

This assay in a line: NCI Yeast Anticancer Drug Screen. Data for the bub3 strain (AID 167). The note with it: S. cerevisiae bub3 mutant strain, at 50.0 µM, stronger effect = higher value. An outline of the steps: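 Readout: yeast growth inhibition, expressed relative to vehicle-only wells. The test organism is a mutant strain from a panel with lesions in DNA repair or checkpoint genes.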
For `COc1ccc2[nH]c3c(c2c1)-c1ncncc1CC3`, the growth inhibition is 40.4% (inactive).
On to `CN(C)c1ccc(/C=C(/NC(=O)c2ccccc2)C(N)=O)cc1`, for which the growth inhibition was 7.6% (inactive).
Regarding `OC(C1COCO1)C1OCOC1C1COCO1` (stereo not given), the growth inhibition was -11.2% (inactive).
To `C/C(=N/O)c1ccc(C(F)(F)F)cc1` belongs -48.5% (inactive); to `O=C1c2ccccc2-c2nc3cc4ccccc4cc3nc21`, 11.4% (inactive); to `CCOP(=O)(OCC)C(Cc1ccc(OC)c(OC)c1)N=C(c1ccccc1)c1ccccc1` (stereo not given), -7.55% (inactive).
The result for `CCOC(=O)N1CCN(c2c(N)nc(C)[nH]c2=O)CC1` reads 19.1% (inactive).
The result for `Cn1c(-c2ccc(Br)cc2)cc2[nH]c(=S)nc(N)c2c1=O` reads -7.75% (inactive); that for `Cc1ccc(C)c(NS(=O)(=O)c2ccc(Cl)c([N+](=O)[O-])c2)c1`, 97.9% (active); that for `COC(=O)c1cccc(Cl)c1C(=O)c1ccc(C)cc1C`, 31.1% (inactive).
As to `CNC(=O)n1c(N)nc(-c2ccccc2)c1-c1ccccc1`, the growth inhibition is -22.1% (inactive).
The result for `Cc1ccc(C(C)C)c(O)c1NC(=S)N/N=C\c1cc(Cl)ccc1O` reads -14.2% (inactive); that for `COc1cc(Br)c(C=Nc2cccc3cc(OC)c(OC)cc23)cc1OC`, -27.1% (inactive).
The result for `NNC(=O)CNC(=O)c1ccccc1` reads 0% (inactive); that for `O=S(=O)(O)C(Cc1nc2ccccc2[nH]1)S(=O)(=O)OCCC1S(=O)(=O)OCCOS1(=O)=O` (stereo not given), 13.1% (inactive); that for `Cc1ncc([N+](=O)[O-])n1CCN(C)CCCCn1ccnc1[N+](=O)[O-]`, 7.7% (inactive).
To `Cc1oc([N+](=O)[O-])cc1C(=O)O` belongs -20.1% (inactive); to `Cc1ccccc1C(=O)OCCBr`, 8.2% (inactive).
Turning to `Cc1cccc(C(=O)NCCN(C)C)c1[N+](=O)[O-]`, the growth inhibition was -16.4% (inactive).
The result for `NC(CO)C(=O)NCCS(=O)(=O)O` (stereo not given) reads -7.05% (inactive); that for `CC(C)CCCC(C)C1CCC2C3C(=O)C=C4C=CCCC4(C)C3CCC12C` (stereo not given), 5.9% (inactive).
To `CCOC1(COP(=O)(OCc2ccccc2)OCc2ccccc2)COC(COP(=O)(OCc2ccccc2)OCc2ccccc2)(OCC)CO1` (stereo not given) belongs -3.75% (inactive); to `CCC[N+]1([O-])CCOCC1`, 14.3% (inactive).
The result for `CC12CCC(=O)C=C1CCC1C2CCC2(C)C(C(=O)Cn3c(=O)[nH]cc(F)c3=O)CCC12` (stereo not given) reads 6.55% (inactive); that for `C=CCOCn1ccc(NC(=O)c2ccccc2)nc1=O`, -8.4% (inactive); that for `O=C(O)c1ccc(N2C(=O)c3ccccc3C2=O)cc1`, -18.3% (inactive).
Turning to `CCN(CC)CCC1(C(N)=O)Cc2ccccc2N(CC)c2ccccc21` (stereo not given), the growth inhibition was 6.4% (inactive).
To `Cn1c(=O)c2c(nc3n(C)c(=O)c4ccccc4n23)n(C)c1=O` belongs 5.45% (inactive).
To `C=CCOc1cc(=O)[nH]c2ccccc12` belongs -0.45% (inactive).
To `CCCCCCOC(=O)/C=C1/OC(=O)c2ccccc21` belongs 11.4% (inactive); to `O=C1N(O)C2(C=CCCC2)/C(=N/O)C12CCCCC2` (stereo not given), 11.4% (inactive); to `O=C1C=CC(c2ccccc2)(c2ccccc2)O1`, -8.35% (inactive).
Take `Nc1cc(C(F)(F)F)cc(C(F)(F)F)c1`: the growth inhibition was -1.4% (inactive).
To `CC(O)(C(=O)c1ccccc1)c1ccccc1` (stereo not given) belongs -18.4% (inactive); to `CCC(SC)C(=O)N(C)c1ccccc1` (stereo not given), -13.1% (inactive); to `Cc1c(C)c2ccc(OCC(O)COC(C)C)c(C)c2oc1=O` (stereo not given), -1.95% (inactive).
The result for `COc1ccc(COC(=O)Nc2cccc(Cl)c2)cc1OC` reads 30.8% (inactive).
To `CC(=O)/C(=C/c1ccco1)CC(=O)O` belongs -18.4% (inactive).
As for `CCOC(=O)c1c(C)c2c(n1C)CCC(CCC(C)=O)C2=O` (stereo not given), the growth inhibition was 6.7% (inactive).
The result for `Cc1cn(CCCn2cnc3c(N)ncnc32)c(=O)[nH]c1=O` reads -31.4% (inactive).
